These results are taken from PubChem BioAssay (NCATS).

Where “and” joins values, the source holds several entries; their conditions need not be identical. Equal entries are not always repeated. Records with an inconclusive call do not appear. Calls of active or inactive are those of the source. Unless noted, the call rests on the fitted dose curve; in most records, active means well fitted curve in the direction sought with a large enough effect; inconclusive means small, poorly fitted or top-dose-only effect, or another doubt; inactive means no such curve, though single readings can be large; an effect the other way counts as inactive or inconclusive.

Assay [1] has as its target Glucocorticoid receptor (Homo sapiens) (UniProt P04150). Nature of the assay: qHTS assay for small molecule agonists of glucocorticoid receptor signaling (AID 588532; active means well fitted curve in the direction sought with a large enough effect in the signal ratio, with a control signal flat; the % refers to the signal ratio;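 further: 100% = dexamethasone at 0.1 µM and 0% = DMSO only wells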). The note with it: HeLa MMTV-bla, beta-lactamase ratio, agonist, 18 h; stronger effect = higher value; percent of dexamethasone control, DMSO zero. An outline of the steps: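 Cells were plated and rested 3-5 h at 37 C, compounds were added in titration and incubated 18 h, then CCF4 substrate was loaded for 2 h at RT before reading blue/green fluorescence. EC50 came from Hill-equation fitting.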
(In general: In qHTS, concentration-response curves come from the screen itself.)

For assay [2], the target named is Luciferin 4-monooxygenase (Photinus pyralis) (UniProt P08659). Nature of the assay: Biochemical firefly luciferase enzyme assay for NPC (AID 624030).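 Further: purified P. pyralis luciferase at 10 nM with luciferin and ATP substrate; 0% = DMSO and -100% = full luciferase inhibition by PTC124 control; nearly all actives have a fitted effect of over 70% in size.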 Particulars: purified P. pyralis luciferase, luminescence, 5 min; series mostly up to 58.6 µM. The essentials:
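Purified P. pyralis luciferase at 10 nM in 50 mM Tris Acetate (final), luminescence read within 5 minutes of enzyme addition to compounds. Activity normalised to PTC124 versus DMSO; concentration-response curves classed by r2, magnitude and activity.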

Assay [3] can be described thus: S16 Schwann cell viability assay (CellTiter-Glo assay) (AID 624031).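 Further: native untransfected S16 rat Schwann cells; cellular ATP luminescence as a viability measure; plate controls were DMSO-treated cells for no effect and cell-free wells for full effect; nearly all actives have a fitted effect of over 70% in size.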 Particulars: S16 rat Schwann cells viability, 24 h; series mostly up to 57.5 µM. An outline of the steps: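 Parental S16 cells, 24 h compound, 37 °C. ATP-luminescence viability; DMSO = 0% activity, empty wells as reference; curves classified by fit quality and efficacy.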
Assay [4] can be described thus: S16 Schwann cell PMP22 intronic element beta-lactamase assay (AID 624044; calls by dose curve;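 further: 0% = DMSO and -100% = potassium clavulanate positive control; nearly all actives have a fitted effect of over 15% in size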). The note with it: S16 rat Schwann cells, PMP22 element beta-lactamase FRET, 24 h; series mostly up to 38.3 µM. An outline of the steps:
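Rat S16 Schwann cells with beta-Lac driven by a PMP22 intronic element, compound-treated 24 h at 37 °C. LiveBLAzer FRET B/G read: 460 nm normalized to potassium clavulanate vs DMSO; 535 nm FRET as viability; concentration-effect curves classified.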

Assay [5] can be described thus: qHTS of Trypanosoma Brucei Inhibitors: LOPAC Validation (AID 624147). Further: potency means the concentration at half of the fitted maximal effect. The note with it: purified enzyme assay, luminescence, 45 min; series mostly up to 57.5 µM. The essentials: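 Readout: single end-point luminescence (Kinase-Glo Plus, 10 min). Reaction conditions were TbPYK/substrate plus 130 uM ADP, 45 min at RT, pH 7.2 TEA buffer. No-enzyme wells served as controls, and data were normalized before concentration-response fitting.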

Assay [6] concerns the target Glucocorticoid receptor (Homo sapiens) (UniProt P04150). Nature of the assay: qHTS assay for small molecule antagonists of glucocorticoid receptor signaling (AID 588533; active means well fitted inhibition curve with a large enough effect in the signal ratio, with a control signal flat, not every such curve was filed as active; the % refers to the signal ratio; further: on the % scale 0 is the no-effect control and ±100 the full control effect). Particulars: HeLa MMTV-bla, GRE beta-lactamase ratio, antagonist mode, 18 h; series mostly up to 76.8 µM. An outline of the steps:
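Antagonist-mode qHTS: compound titrations added to GRE-bla HeLa cells, then dexamethasone 2 nM final; 18 h, 37 C. CCF4 FRET fluorescence normalized to dexamethasone and DMSO; IC50 from Hill fit.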

Assay [7] can be described thus: qHTS assay for small molecule antagonists of peroxisome proliferator-activated receptor delta signaling (AID 588535; active means well fitted inhibition curve with a large enough effect in the signal ratio, with a control signal flat, not every such curve was filed as active; the % refers to the signal ratio;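 on max response: cells co-treated with a PPAR-delta agonist as stimulator during compound exposure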). Particulars: HEK293T PPARd-UAS-bla, beta-lactamase FRET ratio, 18 h; 460 nm channel. An outline of the steps: (§1)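 Antagonist-mode beta-lactamase reporter (GeneBLAzer PPAR-delta-UAS-bla) in HEK293T cells, 2% charcoal/dextran FBS, 4000 cells/well. Compound titrations, 18 h at 37 C; CCF4 ratio read, IC50 and efficacy from Hill fits.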

Assay [8] addresses Peroxisome proliferator-activated receptor delta (Homo sapiens) (UniProt Q03181). The description is as above. The note with it: HEK293T PPARd-UAS-bla, beta-lactamase FRET ratio, 18 h; series mostly up to 76.7 µM. An outline of the steps: as §1
Assay [9] has as its target Peroxisome proliferator-activated receptor gamma (Homo sapiens) (UniProt P37231). Nature of the assay: qHTS assay for small molecule agonists of peroxisome proliferator-activated receptor gamma signaling (AID 588536; active means well fitted curve in the direction sought with a large enough effect in the signal ratio, with a control signal flat, not every such curve was filed as active; the % refers to the signal ratio;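 further: 0% = DMSO basal wells and 100% = rosiglitazone at 2 µM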). The note with it: HEK293 PPARg-UAS-bla, beta-lactamase ratio, 16 h, percent of rosiglitazone response, DMSO as zero; series mostly up to 76.7 µM. The essentials: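 Ratiometric blue/green fluorescence (405 nm excitation; 460 and 530 nm emission) from CCF4-loaded HEK293 reporter cells serves as signal. Exposure to test compounds lasts 16 h at 37 C in medium containing 1% charcoal/dextran-treated serum.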

The target is the same in assay [10]. Briefly: qHTS assay for small molecule antagonists of peroxisome proliferator-activated receptor gamma signaling (AID 588537; active means well fitted inhibition curve with a large enough effect in the signal ratio, with a control signal flat, not every such curve was filed as active; the % refers to the signal ratio;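 further: reporter cells co-stimulated with 50 nM rosiglitazone agonist during compound treatment; % of control where 0% means no effect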). Particulars: HEK293 PPARg-UAS-bla, beta-lactamase ratio, antagonist mode; series mostly up to 76.8 µM. The essentials: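 PPARγ-UAS-bla HEK293 cells (3000/well) in 1% charcoal/dextran-stripped FBS are treated with compound, then stimulated with 50 nM rosiglitazone for 16 h at 37 °C. Read-out is CCF4 β-lactamase fluorescence after 2 h at RT. IC50 comes from Hill fits normalised to rosiglitazone and DMSO.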

For assay [11], the target named is Vitamin D3 receptor (Homo sapiens) (UniProt P11473). Nature of the assay: qHTS assay for small molecule antagonists of vitamin D receptor signaling (AID 588541; calls by dose curve;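 further: receptor activated by calcitriol during compound treatment; on the % scale 0 is the no-effect control and ±100 the full control effect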). Particulars: HEK293T VDR-UAS-bla, beta-lactamase ratio, antagonist mode; series mostly up to 76.7 µM. An outline of the steps: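 VDR-UAS-bla HEK293T cells in 2% charcoal-stripped FBS were stimulated with 1-alpha,25-dihydroxyvitamin D3 (3 nM final) plus compound for 16 h at 37 C. The beta-lactamase CCF4 readout was normalized to 50 nM agonist and DMSO, and Hill fits gave IC50.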
Chain of Vitamin D3 receptor (Homo sapiens) (P11473 whole entry, looked up): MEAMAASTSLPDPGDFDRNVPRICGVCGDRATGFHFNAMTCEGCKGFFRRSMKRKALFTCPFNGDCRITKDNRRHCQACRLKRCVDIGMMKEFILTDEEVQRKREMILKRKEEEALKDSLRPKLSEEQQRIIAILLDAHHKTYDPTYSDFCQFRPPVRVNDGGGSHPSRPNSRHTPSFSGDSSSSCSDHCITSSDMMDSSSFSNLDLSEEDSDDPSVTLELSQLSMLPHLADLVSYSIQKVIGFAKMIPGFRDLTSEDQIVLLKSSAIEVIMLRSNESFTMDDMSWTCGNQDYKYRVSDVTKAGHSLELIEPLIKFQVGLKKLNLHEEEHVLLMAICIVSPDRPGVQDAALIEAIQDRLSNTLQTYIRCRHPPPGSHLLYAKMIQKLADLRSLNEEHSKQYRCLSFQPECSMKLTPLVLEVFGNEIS

For assay [12] the target is unchanged. Nature of the assay: qHTS assay for small molecule agonists of vitamin D receptor signaling (AID 588543; calls by dose curve;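 further: 0% = DMSO basal and 100% = reference agonist control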). The note with it: HEK293T VDR-UAS-bla, beta-lactamase ratio, 16 h; series mostly up to 76.8 µM. An outline of the steps:
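β-lactamase reporter, VDR-UAS-bla HEK293T, agonist mode. Cells plated 5 h at 37 °C, compound titration 16 h at 37 °C, CCF4 dye 2 h RT, ratio 460/530 nm. Hill fit → EC50, efficacy vs 50 nM 1α,25-(OH)2D3.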

Assay [13] is described as follows: qHTS assay for small molecule agonists of retinoid X receptor alpha signaling (AID 588544; calls by dose curve;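 on activation: 0% = DMSO basal wells and 100% = reference agonist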). Particulars: HEK293T RXRa-UAS-bla, beta-lactamase reporter, 18 h; 530 nm emission.
Assay [14] concerns the target Retinoic acid receptor RXR-alpha (Homo sapiens) (UniProt P19793). The description is as above. The note with it: HEK293T RXRa-UAS-bla, beta-lactamase reporter, 18 h; series mostly up to 76.7 µM.
The nature of assay [15]: qHTS assay for small molecule antagonists of retinoid X receptor alpha signaling (AID 588546; active means well fitted inhibition curve with a large enough effect in the signal ratio, with a control signal flat, not every such curve was filed as active; the % refers to the signal ratio;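 further: cells stimulated with 9-cis-retinoic acid as agonist; on the % scale 0 is the no-effect control and ±100 the full control effect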). The note with it: HEK293T RXRa-UAS-bla, beta-lactamase ratio, antagonist mode; measured here: W530 green channel, cytotoxicity proxy. The essentials: (§2)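 Beta-lactamase reporter inhibition, read as CCF4 fluorescence ratio (ex 405, em 460/530 nm) after 2 h at RT. HEK293T UAS-bla cells, 2500/well, were stimulated with 9-cis-RA at 500 or 100 nM final alongside test compound for 18 h at 37 C.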

Assay [16] addresses Retinoic acid receptor RXR-alpha (Homo sapiens) (UniProt P19793). Described as above. The note with it: HEK293T RXRa-UAS-bla, beta-lactamase ratio, antagonist mode. The essentials: as §2
For assay [17], the target named is Thyroid hormone receptor beta (Homo sapiens) (UniProt P10828). Nature of the assay: qHTS assay for small molecule antagonists of thyroid hormone receptor beta signaling (AID 588547; active means well fitted inhibition curve with a large enough effect in the signal ratio, with a control signal flat, not every such curve was filed as active; the % refers to the signal ratio;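 further: cells stimulated with 0.4 nM T3 agonist during compound exposure; on the % scale 0 is the no-effect control and ±100 the full control effect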). The note with it: TR-UAS-bla HEK293, beta-lactamase ratio, antagonist mode, 18 h. An outline of the steps:
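TR-UAS-bla GripTite HEK293 cells in 2% charcoal/dextran FBS medium; compounds 0.59 nM to 92 uM with T3 at 0.4nM final, 18 h at 37 C. Beta-lactamase read by CCF4 fluorescence (460/530 nm); Hill fits gave IC50 and efficacy.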

For assay [18], the target named is Voltage-gated inwardly rectifying potassium channel KCNH2 (Homo sapiens) (UniProt Q12809). Nature of the assay: qHTS Assay for Small Molecule Inhibitors of the Human hERG Channel Activity (AID 588834).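 Further: lower thallium flux fluorescence means stronger hERG block; nearly all actives have a fitted effect of over 50% in size.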 Further: potency means the concentration at half of the fitted maximal effect. The note with it: U2OS BacMam hERG, FluxOR thallium flux fluorescence; series mostly up to 46.1 µM. An outline of the steps: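 Concentration-response qHTS measuring drop in thallium-sensitive dye signal. U2OS cells carrying BacMam hERG; compound exposure ~10 min, then stimulation buffer and 2 min read at 1 sec intervals.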
Chain of Voltage-gated inwardly rectifying potassium channel KCNH2 (Homo sapiens) (Q12809 whole entry, looked up): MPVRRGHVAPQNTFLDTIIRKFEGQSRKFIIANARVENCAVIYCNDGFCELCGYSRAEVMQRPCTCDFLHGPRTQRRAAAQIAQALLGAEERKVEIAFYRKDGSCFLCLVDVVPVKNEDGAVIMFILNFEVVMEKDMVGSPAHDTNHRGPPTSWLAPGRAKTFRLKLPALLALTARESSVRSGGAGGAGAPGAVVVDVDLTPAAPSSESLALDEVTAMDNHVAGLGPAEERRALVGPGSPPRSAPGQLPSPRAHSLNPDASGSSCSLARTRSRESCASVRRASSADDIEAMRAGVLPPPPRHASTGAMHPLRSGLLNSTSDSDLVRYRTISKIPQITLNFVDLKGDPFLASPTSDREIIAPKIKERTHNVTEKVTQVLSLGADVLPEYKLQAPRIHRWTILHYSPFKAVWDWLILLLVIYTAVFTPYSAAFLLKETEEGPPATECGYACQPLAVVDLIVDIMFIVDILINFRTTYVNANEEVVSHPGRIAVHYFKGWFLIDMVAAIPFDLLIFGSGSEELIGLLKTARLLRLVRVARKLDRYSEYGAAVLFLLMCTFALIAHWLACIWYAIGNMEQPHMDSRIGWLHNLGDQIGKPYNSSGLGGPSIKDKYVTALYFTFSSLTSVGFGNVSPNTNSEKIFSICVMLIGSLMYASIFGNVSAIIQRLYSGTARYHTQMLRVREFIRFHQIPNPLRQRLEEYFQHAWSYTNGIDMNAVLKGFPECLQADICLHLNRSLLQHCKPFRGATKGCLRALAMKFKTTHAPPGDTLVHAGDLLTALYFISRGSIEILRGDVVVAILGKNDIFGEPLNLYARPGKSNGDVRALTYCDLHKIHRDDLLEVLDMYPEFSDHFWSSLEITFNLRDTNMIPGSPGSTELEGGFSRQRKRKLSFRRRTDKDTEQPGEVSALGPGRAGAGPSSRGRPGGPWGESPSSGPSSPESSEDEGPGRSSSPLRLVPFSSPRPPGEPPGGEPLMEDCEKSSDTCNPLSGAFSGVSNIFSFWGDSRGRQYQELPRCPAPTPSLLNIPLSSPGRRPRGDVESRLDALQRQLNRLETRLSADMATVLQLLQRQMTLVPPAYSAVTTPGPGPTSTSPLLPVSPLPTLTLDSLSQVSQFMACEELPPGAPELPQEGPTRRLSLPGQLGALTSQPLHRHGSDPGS

Assay [19] in a line: S16 Schwann cell PMP22 intronic element firefly luciferase assay (AID 624032).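 Further: plate controls were DMSO for no effect and PTC124 positive control mean for full effect; nearly all actives have a fitted effect of over 30% in size.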 Particulars: S16 rat Schwann cells, PMP22 element FLuc, 24 h; series mostly up to 57.5 µM. The essentials:
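Rat S16 Schwann cells stably carrying firefly luciferase driven by a PMP22 intronic element, in 10% FBS, treated 24 h at 37 C. ONE-Glo luminescence normalized to PTC124 control and DMSO (0%); curves classed by r2, magnitude and activity.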

The target in assay [20] is Glutaminase kidney isoform, mitochondrial (Homo sapiens) (UniProt O94925). Briefly: qHTS for Inhibitors of Glutaminase (GLS): LOPAC Validation (AID 624146). Further: nearly all actives have a fitted effect of over 60% in size. Further: potency means the concentration at half of the fitted maximal effect. Particulars: glutaminase enzyme activity inhibition; series mostly up to 46.1 µM. The essentials: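 Enzyme dispensed in phosphate buffer (45 mM, pH 8.2, 0.02% Tween-20), compounds pinned in, then 1 mM L-glutamine solution and the glutamate oxidase–HRP–Amplex Red mix added; fluorescence read immediately and again after 30 min at room temperature.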

Chain of Glucocorticoid receptor (Homo sapiens) (P04150 whole entry, looked up): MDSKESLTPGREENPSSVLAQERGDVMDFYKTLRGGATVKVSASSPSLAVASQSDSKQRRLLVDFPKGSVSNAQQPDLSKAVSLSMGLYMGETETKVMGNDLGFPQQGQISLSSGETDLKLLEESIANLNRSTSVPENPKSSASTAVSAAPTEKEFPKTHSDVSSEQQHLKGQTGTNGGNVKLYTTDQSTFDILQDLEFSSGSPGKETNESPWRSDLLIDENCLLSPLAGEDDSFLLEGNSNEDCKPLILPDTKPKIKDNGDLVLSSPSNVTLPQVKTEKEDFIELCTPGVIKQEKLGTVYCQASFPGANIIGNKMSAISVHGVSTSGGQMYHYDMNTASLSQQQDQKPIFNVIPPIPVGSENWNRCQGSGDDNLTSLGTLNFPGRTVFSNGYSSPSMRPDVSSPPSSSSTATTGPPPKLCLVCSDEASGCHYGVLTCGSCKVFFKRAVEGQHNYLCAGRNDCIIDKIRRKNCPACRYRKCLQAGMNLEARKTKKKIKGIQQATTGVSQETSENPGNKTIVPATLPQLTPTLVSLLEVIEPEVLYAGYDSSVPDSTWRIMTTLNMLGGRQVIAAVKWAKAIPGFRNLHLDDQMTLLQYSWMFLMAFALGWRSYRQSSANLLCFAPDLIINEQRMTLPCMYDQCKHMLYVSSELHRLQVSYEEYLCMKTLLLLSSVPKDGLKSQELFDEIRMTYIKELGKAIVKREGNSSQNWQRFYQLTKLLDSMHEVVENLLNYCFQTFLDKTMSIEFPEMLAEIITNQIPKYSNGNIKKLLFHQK
Chain of Retinoic acid receptor RXR-alpha (Homo sapiens) (P19793 whole entry, looked up): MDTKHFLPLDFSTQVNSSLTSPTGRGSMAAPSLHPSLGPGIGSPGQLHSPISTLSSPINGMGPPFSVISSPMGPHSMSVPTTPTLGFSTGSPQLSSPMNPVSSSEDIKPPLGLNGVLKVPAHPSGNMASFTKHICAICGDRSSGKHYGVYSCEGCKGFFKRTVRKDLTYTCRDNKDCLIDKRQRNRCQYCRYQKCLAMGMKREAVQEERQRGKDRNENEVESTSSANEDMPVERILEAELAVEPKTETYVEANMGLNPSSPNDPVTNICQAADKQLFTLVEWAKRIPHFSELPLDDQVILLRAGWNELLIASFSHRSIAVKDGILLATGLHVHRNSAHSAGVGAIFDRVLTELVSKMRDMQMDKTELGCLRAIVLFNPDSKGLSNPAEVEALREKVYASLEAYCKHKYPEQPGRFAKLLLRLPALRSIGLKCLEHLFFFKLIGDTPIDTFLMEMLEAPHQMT
Chain of Thyroid hormone receptor beta (Homo sapiens) (P10828 whole entry, looked up): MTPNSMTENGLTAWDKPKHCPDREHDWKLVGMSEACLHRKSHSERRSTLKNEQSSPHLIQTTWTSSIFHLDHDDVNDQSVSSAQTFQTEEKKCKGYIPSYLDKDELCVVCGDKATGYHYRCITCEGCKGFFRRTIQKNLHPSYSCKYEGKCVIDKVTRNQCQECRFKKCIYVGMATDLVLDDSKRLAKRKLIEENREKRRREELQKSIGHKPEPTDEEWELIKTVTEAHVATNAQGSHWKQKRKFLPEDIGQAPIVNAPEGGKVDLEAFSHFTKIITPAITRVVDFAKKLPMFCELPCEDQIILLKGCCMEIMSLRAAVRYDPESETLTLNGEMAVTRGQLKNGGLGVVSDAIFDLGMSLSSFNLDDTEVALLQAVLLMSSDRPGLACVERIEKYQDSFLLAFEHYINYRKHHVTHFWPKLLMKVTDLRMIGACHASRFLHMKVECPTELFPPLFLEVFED
Chain of Luciferin 4-monooxygenase (Photinus pyralis) (P08659 whole entry, looked up): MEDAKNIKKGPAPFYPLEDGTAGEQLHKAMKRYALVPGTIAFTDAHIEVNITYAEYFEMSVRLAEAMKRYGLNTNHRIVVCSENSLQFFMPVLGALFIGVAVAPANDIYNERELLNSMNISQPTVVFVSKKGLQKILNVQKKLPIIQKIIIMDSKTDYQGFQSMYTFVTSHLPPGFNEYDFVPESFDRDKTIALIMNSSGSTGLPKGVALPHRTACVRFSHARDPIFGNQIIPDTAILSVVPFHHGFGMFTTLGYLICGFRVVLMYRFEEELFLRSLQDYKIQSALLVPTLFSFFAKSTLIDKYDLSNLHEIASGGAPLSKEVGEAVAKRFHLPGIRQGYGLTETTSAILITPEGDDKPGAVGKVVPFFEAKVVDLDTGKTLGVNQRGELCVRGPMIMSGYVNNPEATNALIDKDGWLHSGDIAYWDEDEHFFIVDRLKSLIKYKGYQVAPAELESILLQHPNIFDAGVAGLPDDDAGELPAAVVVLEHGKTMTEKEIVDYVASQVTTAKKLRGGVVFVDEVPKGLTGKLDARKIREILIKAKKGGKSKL
Chain of Peroxisome proliferator-activated receptor gamma (Homo sapiens) (P37231 whole entry, looked up): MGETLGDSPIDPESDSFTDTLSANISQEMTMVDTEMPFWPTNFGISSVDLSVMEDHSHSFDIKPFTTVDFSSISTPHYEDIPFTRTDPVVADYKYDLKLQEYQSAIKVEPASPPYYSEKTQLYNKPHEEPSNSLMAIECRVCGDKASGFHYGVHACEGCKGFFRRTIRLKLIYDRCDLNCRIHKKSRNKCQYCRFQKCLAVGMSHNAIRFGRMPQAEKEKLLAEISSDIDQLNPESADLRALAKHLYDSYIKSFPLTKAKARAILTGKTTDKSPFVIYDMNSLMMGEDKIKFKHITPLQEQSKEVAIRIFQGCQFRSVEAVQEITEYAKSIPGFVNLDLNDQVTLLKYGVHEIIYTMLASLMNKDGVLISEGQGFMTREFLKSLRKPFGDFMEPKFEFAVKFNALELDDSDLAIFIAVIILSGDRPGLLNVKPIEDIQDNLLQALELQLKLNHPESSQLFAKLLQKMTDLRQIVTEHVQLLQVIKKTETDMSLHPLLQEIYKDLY
Chain of Peroxisome proliferator-activated receptor delta (Homo sapiens) (Q03181 whole entry, looked up): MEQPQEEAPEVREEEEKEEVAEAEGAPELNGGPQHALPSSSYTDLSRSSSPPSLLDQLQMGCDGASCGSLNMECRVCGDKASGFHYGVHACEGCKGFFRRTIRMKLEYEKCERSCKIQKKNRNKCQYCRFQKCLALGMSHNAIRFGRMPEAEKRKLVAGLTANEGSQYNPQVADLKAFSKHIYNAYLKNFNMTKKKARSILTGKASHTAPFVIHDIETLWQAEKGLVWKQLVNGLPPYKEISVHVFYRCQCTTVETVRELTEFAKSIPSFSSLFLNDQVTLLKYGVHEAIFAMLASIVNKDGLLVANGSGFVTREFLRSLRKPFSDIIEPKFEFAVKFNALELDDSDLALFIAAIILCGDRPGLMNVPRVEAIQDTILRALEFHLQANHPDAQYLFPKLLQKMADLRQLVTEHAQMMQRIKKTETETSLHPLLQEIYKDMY

As to `CC#C[C@]1(O)CC[C@H]2[C@@H]3CCC4=CC(=O)CCC4=C3[C@@H](c3ccc(N(C)C)cc3)C[C@@]21C`, the activation in [1] was -13.5% (inactive). For the same molecule, the Potency result in [2], in [3] and in assay [4] was “inactive” in each case. Further, the Potency in assay [5] was 21.3 µM (active).
Turning to `CC(C)NCC(O)c1ccc(O)c(O)c1` (configuration not stated), in assay [1], the activation is -1.74% (inactive). Besides, the Potency result in assay [6], in assay [10], in assay [18], in assay [2], in [3] and in [4] was “inactive” throughout. The Potency result in assay [5] is “inactive”. Besides, the max response in assay [7] is 4.84% and 9.19%; in assay [13] it was -7.52% and -0.93%; in [15], -15.7% and 0.88%; in assay [16], -2.1% (inactive) and -5.01% (inactive). Further, the result in [8], in assay [9], in assay [11], in [12] and in [14] was inactive. For the same molecule, the activity change % (negative = inhibition) in assay [17] is -0.838% (inactive) and 16% (inactive).
Regarding `CC(C)(Oc1ccc(C2CC2(Cl)Cl)cc1)C(=O)O` (configuration not stated), in assay [1], the activation is -2.49% (inactive). For the same molecule, the Potency result in [6], in assay [10], in [18], in assay [2], in [3] and in assay [19] was “inactive” throughout. The Potency result in assay [20] and in assay [5] was “inactive” throughout. In addition, the max response in assay [7] is -19.7%; in [15], 3.34%; in assay [16], -27.6% (inactive). Besides, the outcome in assay [8], in [11] and in assay [12] was inactive. In addition, the activity change % (negative = inhibition) in [17] was -9.34% (inactive).
Consider `NCCS(=O)(=O)O`, for which the activation in assay [1] was 1.42% (inactive). Also, the Potency entry in [6], in assay [10], in assay [18], in assay [2], in assay [3] and in assay [19] was “inactive” in each case. In addition, the Potency result in assay [4], in assay [20] and in assay [5] was “inactive” in each case. The result in [9], in [11], in assay [12] and in [14] was inactive. The max response in assay [13] was -14.9%; in [15], -6.13%; in assay [16], -0.744% (inactive). Also, the activity change % (negative = inhibition) in assay [17] is -15.9% (inactive).
For the molecule `COc1ccccc1N1CCN(CC(O)COc2cccc3ccccc23)CC1` (configuration not stated), in assay [18], the Potency was 3.16 µM (active) and 794 nM (active). Besides, the Potency result in [2] and in assay [5] was “inactive” throughout.
As to `CC12CC3CC(C)(C1)CC(N)(C3)C2`, the Potency entry in assay [18], in assay [2], in assay [3], in [19], in [20] and in assay [5] was “inactive” each time.
For `CC(=O)OCC(CCn1cnc2cnc(N)nc21)COC(C)=O`, the Potency result in [18], in assay [2], in [3] and in assay [19] was “inactive” in each case.
On to `CCOC(=O)Nc1ccc(NCc2ccc(F)cc2)nc1N`, for which the Potency in assay [18] was 14.1 µM (active); in [20] it was 12.6 µM (active). Further, the Potency entry in [2], in assay [3], in assay [4] and in [5] was “inactive” each time.
With `NCCCCCC(=O)O`, the Potency result in [18], in [2], in assay [3], in assay [19], in assay [20] and in assay [5] was “inactive” throughout.
